Test results taken from article PMC5700166.
Changes are numbered by the printed parent chain.

Key:
Assay in all cases: protein-binding microarray (PBM); PBM: ~300 nM protein, 6 mM HEPES pH 7.8, 80 mM KCl, 0.5 mM EDTA, 0.5 mM EGTA, 6% glycerol, 35 ng/ul poly-dIdC, 1% milk, 1 h, room temperature; Ap Aiptasia and Nv Nematostella (sea anemones) / Co Capsaspora / Aq Amphimedon (sponge) / Dm Drosophila / Hu human; RHD is the Rel homology domain; high values mean tight binding
Details in all cases: dsDNA, one strand shown
GST-Ap-NF-kB RHD = biological target: T1, GST-Ap-NF-kB RHD (Exaiptasia pallida (Aiptasia), UniProt A0A913YAJ5 2-422)
T1 sequence: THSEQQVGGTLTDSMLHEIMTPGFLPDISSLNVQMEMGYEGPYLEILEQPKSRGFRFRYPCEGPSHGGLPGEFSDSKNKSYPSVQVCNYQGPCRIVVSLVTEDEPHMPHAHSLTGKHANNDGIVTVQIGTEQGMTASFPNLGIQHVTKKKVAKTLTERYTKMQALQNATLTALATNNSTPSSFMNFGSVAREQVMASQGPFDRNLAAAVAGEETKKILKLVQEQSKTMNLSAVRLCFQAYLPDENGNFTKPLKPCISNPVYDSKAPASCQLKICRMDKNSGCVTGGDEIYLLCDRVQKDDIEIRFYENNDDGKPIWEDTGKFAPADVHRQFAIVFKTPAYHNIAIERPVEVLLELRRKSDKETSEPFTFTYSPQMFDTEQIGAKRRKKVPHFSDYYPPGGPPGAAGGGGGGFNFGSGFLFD

[1] = biological target: T2, GST-Nv-NF-kB (Cys allele) (Nematostella vectensis, UniProt E5G601 2-411)
T2 sequence: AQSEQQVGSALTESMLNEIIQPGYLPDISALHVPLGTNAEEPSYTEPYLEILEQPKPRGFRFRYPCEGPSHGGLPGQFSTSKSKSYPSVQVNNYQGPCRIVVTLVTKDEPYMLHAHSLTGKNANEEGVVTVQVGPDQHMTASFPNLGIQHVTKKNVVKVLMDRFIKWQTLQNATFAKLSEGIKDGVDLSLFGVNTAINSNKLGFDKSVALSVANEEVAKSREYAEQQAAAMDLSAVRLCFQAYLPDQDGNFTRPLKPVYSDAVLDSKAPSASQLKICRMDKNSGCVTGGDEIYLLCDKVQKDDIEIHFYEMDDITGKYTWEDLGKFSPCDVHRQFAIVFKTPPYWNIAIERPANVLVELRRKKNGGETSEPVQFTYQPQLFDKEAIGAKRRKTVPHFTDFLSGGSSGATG

[2] = biological target: T3, GST-Nv-NF-kB (Ser allele) (Nematostella vectensis, UniProt A7UNT2 2-411)
T3 sequence: T2 sequence with Q21R, C66S, S207N, E215Q, V217A, E225K, A268E, D399E

GST-Co-NF-kB = biological target: T4, GST-Co-NF-kB (Capsaspora owczarzaki, UniProt F1ARL5 200-546)
T4 sequence: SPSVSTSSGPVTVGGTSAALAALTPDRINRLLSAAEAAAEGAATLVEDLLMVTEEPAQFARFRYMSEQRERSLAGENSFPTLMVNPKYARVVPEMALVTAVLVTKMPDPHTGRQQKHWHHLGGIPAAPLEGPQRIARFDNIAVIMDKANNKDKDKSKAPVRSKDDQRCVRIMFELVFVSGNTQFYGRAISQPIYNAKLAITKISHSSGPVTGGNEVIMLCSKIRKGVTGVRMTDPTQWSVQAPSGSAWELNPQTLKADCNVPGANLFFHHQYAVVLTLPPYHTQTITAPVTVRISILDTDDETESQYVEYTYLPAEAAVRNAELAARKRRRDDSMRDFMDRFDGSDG

GST-Dm-Relish = biological target: T5, GST-Dm-Relish (Drosophila melanogaster, UniProt Q94527 99-473)
T5 sequence: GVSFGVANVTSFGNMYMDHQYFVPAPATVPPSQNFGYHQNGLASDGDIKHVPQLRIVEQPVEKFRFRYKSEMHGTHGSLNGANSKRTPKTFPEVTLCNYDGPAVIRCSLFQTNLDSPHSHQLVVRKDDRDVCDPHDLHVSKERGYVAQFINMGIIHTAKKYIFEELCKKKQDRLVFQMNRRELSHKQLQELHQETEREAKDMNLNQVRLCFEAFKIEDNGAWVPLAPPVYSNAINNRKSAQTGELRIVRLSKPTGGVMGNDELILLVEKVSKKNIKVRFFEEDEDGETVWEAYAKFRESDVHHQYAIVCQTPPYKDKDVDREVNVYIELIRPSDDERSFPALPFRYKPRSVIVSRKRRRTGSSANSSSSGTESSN

GST-Aq-NF-kB = biological target: T6, GST-Aq-NF-kB (Amphimedon queenslandica, UniProt A9Y5G7 2-389)
T6 sequence: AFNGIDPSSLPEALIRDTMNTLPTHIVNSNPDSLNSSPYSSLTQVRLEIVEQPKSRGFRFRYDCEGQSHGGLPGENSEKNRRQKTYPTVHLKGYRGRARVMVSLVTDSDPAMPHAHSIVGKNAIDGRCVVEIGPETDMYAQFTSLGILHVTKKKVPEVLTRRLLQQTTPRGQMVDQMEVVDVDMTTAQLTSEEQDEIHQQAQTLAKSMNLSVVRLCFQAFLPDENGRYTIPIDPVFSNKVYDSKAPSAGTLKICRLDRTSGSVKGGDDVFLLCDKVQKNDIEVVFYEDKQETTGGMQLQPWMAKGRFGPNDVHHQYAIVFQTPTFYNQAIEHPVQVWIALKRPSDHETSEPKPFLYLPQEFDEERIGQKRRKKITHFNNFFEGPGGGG

GST-Hu-p50 = GST-Hu-p50 (Homo sapiens, UniProt P19838 7-356)
Sequence of GST-Hu-p50 (P19838 7-356): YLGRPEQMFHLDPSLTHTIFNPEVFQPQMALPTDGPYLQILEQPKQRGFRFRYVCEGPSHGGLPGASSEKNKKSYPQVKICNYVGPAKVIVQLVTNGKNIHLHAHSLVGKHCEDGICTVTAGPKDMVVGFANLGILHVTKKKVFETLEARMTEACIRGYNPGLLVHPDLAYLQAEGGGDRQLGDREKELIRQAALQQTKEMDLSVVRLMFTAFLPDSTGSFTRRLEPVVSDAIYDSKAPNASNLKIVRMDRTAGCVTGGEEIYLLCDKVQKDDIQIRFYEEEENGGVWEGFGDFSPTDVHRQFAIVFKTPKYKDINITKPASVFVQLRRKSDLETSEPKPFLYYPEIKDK

Sequence | binding signal (GST-Ap-NF-kB RHD) | binding signal [1] | binding signal [2] | binding signal (GST-Co-NF-kB) | binding signal (GST-Dm-Relish) | binding signal (GST-Aq-NF-kB) | binding signal (GST-Hu-p50)
CCGATTAACATCAGGGGGAATTATGATGTTAATCGGGTCTTGATTCGCTTGACGCTGCTG | 7.99 z-score | 9.53 z-score | 10.6 z-score | 9.25 z-score | 7.03 z-score | 7 z-score | 7.24 z-score
CCGATTAACATCAGGGGAAAAGATGATGTTAATCGGGTCTTGATTCGCTTGACGCTGCTG | 5.46 z-score | 6.76 z-score | 9.01 z-score | 7.74 z-score | 1.82 z-score | 4.78 z-score | 5.18 z-score
CCGATTAACATCAAAGTTTCCCCTGATGTTAATCGGGTCTTGATTCGCTTGACGCTGCTG | 7.96 z-score | 9.57 z-score | 12 z-score | 10.6 z-score | 5.37 z-score | 7.26 z-score | 6.85 z-score
CCGATTAACATCAAGTATCCCCCTGATGTTAATCGGGTCTTGATTCGCTTGACGCTGCTG | 6.69 z-score | 5.06 z-score | 6.27 z-score | 7.27 z-score | 4.38 z-score | 4.99 z-score | 5.34 z-score
CCGATTAACATCAGGGGAATGTATGATGTTAATCGGGTCTTGATTCGCTTGACGCTGCTG | 6.02 z-score | 7.74 z-score | 8.56 z-score | 6.26 z-score | 2.96 z-score | 5.58 z-score | 5.69 z-score
CCGATTAACATCACACTACCCCCTGATGTTAATCGGGTCTTGATTCGCTTGACGCTGCTG | 4.66 z-score | 2.12 z-score | 4.06 z-score | 3.89 z-score | 1.77 z-score | 2.65 z-score | 3.3 z-score
CCGATTAACATCAAGAAGTTCCCTGATGTTAATCGGGTCTTGATTCGCTTGACGCTGCTG | 3.54 z-score | 3.73 z-score | 2.6 z-score | 2.42 z-score | 3.58 z-score | 4.79 z-score | 3.17 z-score
CCGATTAACATCAGGGGGCTATATGATGTTAATCGGGTCTTGATTCGCTTGACGCTGCTG | 3.62 z-score | 3.23 z-score | 2.2 z-score | 1.85 z-score | 2.75 z-score | 3.69 z-score | 3.35 z-score
CCGATTAACATCAGAGACTTCCCTGATGTTAATCGGGTCTTGATTCGCTTGACGCTGCTG | 1.92 z-score | 2.44 z-score | 2.19 z-score | 1.11 z-score | 1.95 z-score | 3.32 z-score | 1.57 z-score
CCGATTAACATCACACTTTTCCCTGATGTTAATCGGGTCTTGATTCGCTTGACGCTGCTG | 3.17 z-score | 4.45 z-score | 6.11 z-score | 4.46 z-score | 1.59 z-score | 3.57 z-score | 2.84 z-score
CCGATTAACATCAGGGGCTTTTATGATGTTAATCGGGTCTTGATTCGCTTGACGCTGCTG | 6.92 z-score | 9.51 z-score | 7.11 z-score | 1.53 z-score | 7.16 z-score | 7.6 z-score | 6.51 z-score
CCGATTAACATCAAAGCTTCCCCTGATGTTAATCGGGTCTTGATTCGCTTGACGCTGCTG | 5.17 z-score | 6.28 z-score | 7.74 z-score | 7.56 z-score | 3.8 z-score | 4.64 z-score | 5.4 z-score
